This is one part of a sample in which hits are shown more often than they occur.
Shiga toxin inh: blocks Shiga toxin action in Vero cells; Vero cells, Shiga toxin protein synthesis inhibition reporter; inhibition, % at 38.7 µM; 9.2% of 290,000 active; AID 2315; in the data active means inhibition mostly above about 28%, no sharp cut-off; inactive means mostly below about 43%
FBPA Giardia inh: Giardia lamblia aldolase inhibition; 0.71% of 290,000 active; A8B2U2; purified Giardia FBPA; Potency, µM (top dose mostly 59.6 µM), hits mostly inhibitors; AID 2451; further: nearly all actives have a fitted effect of over 55% in size
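40 nM FBPA preincubated 10 min at RT with compound (up to 57.5 uM final), then substrate plus GAPDH/TPI/NAD/arsenate coupling and diaphorase/resazurin added. Fluorescence read after 20 min at RT, 525/598 nm.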
LmPK inhibitor: inhibitors of Leishmania mexicana pyruvate kinase; Q27686; purified LmPK, Kinase-Glo ATP luminescence, 1 h; Potency, µM (top dose mostly 57.5 µM), actives largely listed as inhibitors; 0.37% of 290,000 active
Target sequence (Q27686 whole entry, looked up): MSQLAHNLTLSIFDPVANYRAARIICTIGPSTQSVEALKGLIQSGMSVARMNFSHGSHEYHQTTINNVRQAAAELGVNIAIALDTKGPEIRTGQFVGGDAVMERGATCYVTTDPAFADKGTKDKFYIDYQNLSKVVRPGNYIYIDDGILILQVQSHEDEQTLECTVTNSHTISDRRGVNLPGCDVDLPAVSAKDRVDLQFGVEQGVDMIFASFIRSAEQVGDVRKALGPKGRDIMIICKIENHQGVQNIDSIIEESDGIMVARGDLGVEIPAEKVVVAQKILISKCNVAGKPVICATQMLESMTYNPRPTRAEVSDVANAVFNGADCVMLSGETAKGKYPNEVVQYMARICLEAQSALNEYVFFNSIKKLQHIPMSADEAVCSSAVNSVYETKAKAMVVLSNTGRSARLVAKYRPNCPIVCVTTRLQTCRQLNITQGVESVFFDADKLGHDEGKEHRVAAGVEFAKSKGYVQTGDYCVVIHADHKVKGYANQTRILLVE
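0.1 nM LmPK, 0.5 mM PEP, 0.1 mM ADP; 50 mM imidazole pH 7.2, 7 mM MgCl2, 50 mM KCl; 1 h RT. Kinase-Glo luminescence readout, normalized to no-enzyme (full inhibition) and uninhibited wells.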
RE007 growth inh: less growth of the S. pombe RE007 Vpr strain; S. pombe RE007 Vpr strain, BacTiter-Glo ATP luminescence, 24 h; Potency, µM (highest dose often 92.2 µM), usual class: inhibitors; 0.21% of 360,000 active; AID 651644; active means well fitted falling curve with a large enough effect; inconclusive means small, poorly fitted or top-dose-only effect; inactive means no such curve, though single readings can be large or run the other way; further: nearly all actives have a fitted effect of over 50% in size
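Fission yeast RE007 carrying one integrated HIV-1 vpr copy, seeded at OD 0.01 in PMG+AL medium with 23 nL pinned compound. Grown 24 h at 30 degrees; viability read by BacTiter-Glo luminescence after 5 min.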
TbPYK inhibitor: blocks Trypanosoma brucei pyruvate kinase. AID 624173. Potency, µM (highest dose often 76.8 µM), usual class: inhibitors. 0.12% of 410,000 active. TbPYK enzyme, Kinase-Glo Plus ATP luminescence, 45 min; further: nearly all actives have a fitted effect of over 50% in size
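Activity of T. brucei pyruvate kinase was followed by Kinase-Glo Plus luminescence after the enzyme reacted 45 min at room temperature with 130 uM ADP (final) and substrate. Test compounds were added before ADP at multiple concentrations.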
Cycloheximide cs: counter-screen hit for Shiga toxin inhibitors, cycloheximide; max response, %; cell reporter, cycloheximide protein synthesis inhibition counterscreen; 12% of 300,000 active; AID 2314; in the data active means max response mostly above about 13%, no sharp cut-off; inactive means mostly below about 14%; further: read at 38.3 µM for the half of the compounds with a filed dose
A number is an active result; n = inactive; u = inconclusive; x = not tested or not shown; + = active, no number. Unless noted, the call rests on the fitted dose curve; in most records, active means well fitted curve in the direction sought with a large enough effect; inconclusive means small, poorly fitted or top-dose-only effect, or another doubt; inactive means no such curve, though single readings can be large; an effect the other way counts as inactive or inconclusive.

SMILES	Shiga toxin inh	FBPA Giardia inh	LmPK inhibitor	RE007 growth inh	TbPYK inhibitor	Cycloheximide cs
COC(=O)c1sccc1NC(=O)Nc1ccc(F)cc1F	n	n	n	n	n	n
CN(C)c1ccc(-c2nc3ccccn3c2Nc2ccc3c(c2)OCCO3)cc1	x	x	x	x	n	x
COc1ccc(CNCc2ccc3c(c2)n(C)c(=O)n3C)cc1	x	x	x	x	n	x
O=C(Nc1nnc(-c2ccccc2)o1)Nc1ccc(F)cc1F	n	n	n	n	n	n
COc1ccc2c(c1)CCCC2=O	x	x	x	n	n	x
O=C(O)[C@@H]1CSCN1	x	x	x	x	n	x
C/C(Cl)=C/Cc1c(C)[nH]c2c(ccc3ccccc32)c1=O	n	n	n	n	n	n
CC(C)(C)C(=O)COc1ccccc1[N+](=O)[O-]	n	n	n	u	n	n
COc1ccccc1NC(=O)c1ccc(NC(=O)COC(=O)C(C)C)cc1	n	n	n	n	n	n
Cc1ccccc1-c1nc(Cc2ccccc2)no1	69	n	n	n	n	51
Cc1cccc(-c2cc(C(=O)Nc3ccncc3)c3ccccc3n2)c1	n	n	n	n	n	8.4
CCn1c(CN2CCN(C(c3ccccc3)c3ccccc3)CC2)nc2c1c(=O)n(C)c(=O)n2C	n	n	n	n	n	n
Cc1ccc2c(c1)N=C(c1ccc(Cl)cc1)CO2	56	n	u	n	n	53
Cc1cc2occ(CC(=O)NNC(=O)c3ccccc3)c2cc1C	n	x	n	n	n	9.9
CCOc1ccc2nc3sc(C(=O)N4CCN(C)CC4)c(N)c3cc2c1	n	n	n	n	n	17
O=C(CSc1n[nH]c(-c2ccncc2)n1)Nc1ccc(Cl)c(C(=O)O)c1	n	u	n	n	n	n
Nc1cc(N)cc(-c2nc3ccccc3[nH]2)c1	n	n	n	n	n	22.7
O=C(c1cc(COc2c(F)cccc2F)on1)N1CCC(c2ccccc2Cl)C1 (configuration not stated)	82	n	n	n	n	51
CC(=O)N/C(=C/c1ccc(OS(=O)(=O)c2ccc(C)cc2)cc1)C(=O)NCCCO	n	n	n	n	n	n
CC(=O)c1ccccn1	x	x	x	n	n	x
Cc1c(Cl)cccc1-n1ncc(C(=O)Nc2ccc(F)cc2F)c1C1CCN(C(=O)OC(C)(C)C)CC1	x	x	x	x	n	x
O=C(c1ccco1)N1CCC(c2nc3c(nnn3Cc3ccccc3Cl)c(=O)[nH]2)CC1	n	n	n	n	n	n
CN(C)c1ccc(/C=C/C(=O)c2ccc(O)cc2)cc1	x	x	x	n	n	x
C/C(N)=C(/C#N)C(=O)CSc1nc2ccccc2[nH]1	66.5	n	n	n	n	35.0
O=C(COC(=O)C1CCC1)c1c[nH]c2ccccc12	x	x	x	n	n	x
SMILES	Shiga toxin inh	FBPA Giardia inh	LmPK inhibitor	RE007 growth inh	TbPYK inhibitor	Cycloheximide cs
O=C(c1ccc2c3n(nc2c1)-c1ccccc1CO3)N1CCCCC1	80	n	6.3µM	u	u	29
Cn1cccc1/C=C(\C#N)c1ccccc1	n	n	n	n	n	n
CC(C)(C)NC(=O)c1ccccc1NC(=O)c1ccc2c(c1)OCO2	n	n	n	n	n	n
CCOC(=O)/C(=N/Nc1ccc(OC)cc1)N1CCCc2ccccc21	41.3	15.8µM	n	n	n	n
COc1ccc(CC(=O)n2nc(-c3ccc(Cl)cc3)nc2NCc2ccco2)cc1	n	n	n	n	n	22.5
CCN(C)c1ccc(/C=N\n2nnnc2N)cc1	65	n	n	n	n	29
CC(=O)Oc1cccc(Nc2ncnc3ccccc23)c1	x	n	n	n	n	19
N/C(=N\OC(=O)COc1ccccc1)c1ccncc1	82.8	n	n	n	n	43.5
O=C(O)CCn1c(SCCOc2ccccc2)nc2ccccc21	x	n	n	n	n	14
COc1cc(NC(=O)Cn2cc(S(=O)(=O)N3CCC(C)CC3)c3ccccc3c2=O)cc(OC)c1OC	x	x	x	x	n	x
COc1ccc(C2=C/C(=C\c3ccccc3OC(C)=O)C(=O)O2)cc1	103	n	n	n	n	22
COc1ccc(C(=O)C2CCCN(C(=O)CCC3=NNC(=O)CC3)C2)c(C)c1 (configuration not stated)	n	n	n	n	n	n
CCN1CCN(C(=O)c2ccc(COc3ccc(Cl)cc3)o2)CC1	n	x	n	n	n	n
COc1ccc2c(c1)c(CC(=O)Nc1cccc(F)c1C)c(C)n2C(=O)c1ccc(Cl)cc1	x	x	x	x	n	x
C=CCn1c(SCC(N)=O)nc2scc(-c3ccc(C)o3)c2c1=O	85	n	n	n	n	45
CC1(C(=O)NS(=O)(=O)c2cccc(C#N)c2)CCN1C(=O)Cc1ccccc1 (configuration not stated)	x	x	x	n	n	x
Cc1nn(-c2ccccc2)c2sc(C(=O)N3CCCCC3)cc12	114	n	n	n	n	48
CCCNC(=O)N[C@H]1C=C[C@H](CC(=O)OC)O[C@@H]1CO	x	x	x	n	x	x
COc1ccc(NC(=O)CSc2nc3ccccc3n2CC(=O)N(C)C2CCCCC2)cc1	x	x	x	x	n	x
Clc1ccc2c(c1)C1OCCC1C(c1ccco1)N2 (configuration not stated)	66	n	u	n	n	26
COC(=O)N/N=C1\CCCc2ccccc21	n	n	n	n	n	n
O=C(Cn1ncc2c3ccccc3n(Cc3ccc(Cl)cc3)c2c1=O)NCc1ccccn1	x	x	x	x	n	x
COc1cccc(/C=N/NC(=O)CCn2nnc3ccccc32)c1	n	n	n	n	n	n
O=C(CSc1ncccc1-c1nc2ccccc2[nH]1)Nc1ccc2c(c1)OCCO2	91.8	n	n	n	n	67.7
Cc1ccc(N/C=C/C(=O)c2cccs2)cc1C	n	n	u	u	n	31
SMILES	Shiga toxin inh	FBPA Giardia inh	LmPK inhibitor	RE007 growth inh	TbPYK inhibitor	Cycloheximide cs
COc1ccc2[nH]c3c(c2c1)CCC/C3=N\N	n	n	n	n	n	9.7
COc1ccc(OCCCC(=O)Nc2nccs2)cc1	n	n	n	n	n	13
O=C(CN(C(=O)CCC(=O)Nc1ccccn1)c1ccc2c(c1)OCCO2)NCCc1ccccc1	n	n	n	n	n	11.6
Cc1nn(-c2ccccc2)c(Cl)c1/C=N/Nc1nc2ccccc2n1C	79.4	n	n	n	n	54.2
COc1ccc(C(=O)Oc2ccc(/C=N/Nc3ccc(Cl)c(C(=O)O)c3)cc2OC)cc1	93	n	n	n	n	21
COc1ccccc1CNC(=O)c1ccc(OC(C)C)cc1	56	n	n	n	n	15
Cc1ccc(-c2cc(N)n(-c3ccc(C)cc3)n2)cc1	56.6	n	n	n	n	30.9
Cc1ccc(C(=O)Nc2cccc(C(=O)NCc3ccccc3)c2)cc1	n	n	n	n	n	15
Cc1ccc(C(=O)CSc2nnc3ccccn23)c(C)c1	n	n	n	n	n	27
Cc1cccc(NC(=S)NC(=O)Cc2ccccc2)c1C	15.5	n	n	n	n	n
CCOC(=O)c1ccc(N2C(=O)CC(N3CCC(O)(c4ccc(Br)cc4)CC3)C2=O)cc1 (configuration not stated)	n	n	n	n	n	n

Screening data (PubChem BioAssay)
